Screening data as filed in PubChem.
TDP43 rescue: TDP-43 toxicity inhibition in yeast; Potency, µM (top dose mostly 46.1 µM), without a hit: at the highest dose growth rescue (activation), hits mostly activators; TDP-43 expressing yeast growth rescue, BacTiter-Glo, 24 h; 1.8% of 410,000 active; AID 652104; further: potency means the concentration at half of the fitted maximal effect; % of control where 0% means no effect; nearly all actives have a fitted effect of over 50% in size
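Cell-based yeast growth screen: TDP-43 expression induced in galactose, inoculum OD600=0.02 after raffinose pregrowth to mid-log. Read-out BacTiter-Glo luminescence at 24 hr, 30 deg C; inhibition of toxicity seen as signal increase.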
CCT chaperon mod: cytosolic chaperonin activity modulation. purified chaperonin ATPase assay, HTRF ADP detection, 30 min. activity change, % (concentration not given with the values), hits read low. 0.3% of 360,000 active; in the data active means activity change below about -30%; further: on the % scale 0 is the no-effect control and ±100 the full control effect
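First, chaperonin was dispensed at 40 nM or 20 nM final depending on batch activity. Next, compounds were pinned at 76 uM and ATP added at 10 uM. After 30 min at 37 °C, ADP detection reagents ran 30 min at ambient temperature.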
aSyn rescue: inhibitors of alpha-synuclein toxicity in yeast; Yeast expressing alpha-synuclein, growth rescue, BacTiter-Glo, 24 h; Potency, µM (highest dose often 46.1 µM), without a hit: at the highest dose growth rescue (activation), actives largely listed as activators; 0.14% of 370,000 active; further: potency means the concentration at half of the fitted maximal effect; % of control where 0% means no effect; nearly all actives have a fitted effect of over 65% in size
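Readout is rescue of growth in alpha-synuclein-expressing yeast, so inhibitors of toxicity appear as activators. Growth after 24 hr at 30 deg C in galactose medium is quantified by luminescence.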
FUS yeast rescue: rescues growth of FUS-expressing yeast; AID 1347120; 0.24% of 390,000 active; Potency, µM (series often up to 76.6 µM), usual class: activators; S. cerevisiae FUS-expressing, growth rescue, OD600, 24 h;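 further: potency means the concentration at half of the fitted maximal effect; plate controls were DMSO vehicle for no effect and reference control for full effect; nearly all actives have a fitted effect of over 55% in size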
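Cultures pregrown in 2.5% raffinose medium are shifted to minimal medium containing 2% galactose to express toxic FUS. Compounds are tested at several concentrations. After 24hr at 30C, growth is quantified at 600 nm absorbance.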
MmCpn inh: M. maripaludis TRiC chaperonin inhibition; AID 504842; 0.031% of 330,000 active; purified Mm-Cpn ATPase, ADP Transcreener TR-FRET; Potency, µM (top dose mostly 76.9 µM), for the others: at the top dose activity, negative = inhibition, usual class: inhibitors; further: potency means the concentration at half of the fitted maximal effect; on the % scale 0 is the no-effect control and ±100 the full control effect; nearly all actives have a fitted effect of over 80% in size
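Quantitative HTS used 25 nM Mm-CPN and 10 uM ATP in magnesium/KCl Tris buffer, pH 7.4, with 1 mM DTT. Hydrolysis ran 30 min at 37°C; ADP was read by HTRF.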
Abeta rescue: A-beta toxicity reversal in yeast; yeast expressing A-beta42, growth rescue, OD600, 48 h; response scale: 0% DMSO, 100% iron-clioquinol control; 0.063% of 410,000 active; Potency, µM (highest dose often 46.1 µM), usual class: activators; AID 1347071; further: potency means the concentration at half of the fitted maximal effect; nearly all actives have a fitted effect of over 55% in size
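Growth rescue measured by 600 nm absorbance after 48 h yeast culture at 30 C with compound. Values normalized between DMSO and an equimolar ferric chloride plus clioquinol control.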
* = called active by the depositor; [ ] = remark or other dose. An excerpt weighted towards active compounds, which were near 2.3% of everything screened. Unless noted, the call rests on the fitted dose curve; in most records, active means well fitted curve in the direction sought with a large enough effect; inconclusive means small, poorly fitted or top-dose-only effect, or another doubt; inactive means no such curve, though single readings can be large; an effect the other way counts as inactive or inconclusive.

For O=C(COC(=O)c1cccc2c1C(=O)c1ccccc1C2=O)NC1CCCCC1 the results were TDP43 rescue inconclusive, CCT chaperon mod -1.6, aSyn rescue 4.3%, FUS yeast rescue inactive, MmCpn inh 0.0% and Abeta rescue inactive.
Screening CCCCCCNC(=O)N1C/C=C\C(c2ccc(OC)cc2)N(Cc2ccc(F)cc2)C(=O)C1 (configuration not stated) returned TDP43 rescue inconclusive, CCT chaperon mod 3.2, aSyn rescue 6.9%, FUS yeast rescue inactive, MmCpn inh 0.9% and Abeta rescue inactive.
Screening COC(=O)C1CCCN(C(=O)C2CCN(S(=O)(=O)c3cccs3)CC2)C1 (configuration not stated) returned FUS yeast rescue inactive.
CC1CC(C)CN(C(=O)C2CCN(c3cncnc3)CC2)C1 (configuration not stated) was read as FUS yeast rescue inactive.
Screening COc1cc2nc(N3CCCN(C)CC3)nc(Nc3ccncc3)c2cc1OC returned aSyn rescue -2.0%.
`CCOc1cc(S(=O)(=O)NC2CCCC2)ccc1Cl` gave TDP43 rescue 20µM*, CCT chaperon mod -1.0, aSyn rescue 0.0%, FUS yeast rescue inactive, MmCpn inh 1.8% and Abeta rescue inactive.
`Cc1ccc2nc(N3CCN(C(=O)CCC(=O)O)CC3)nc(-c3ccccc3)c2c1` gave TDP43 rescue 5.4%, CCT chaperon mod -0.2, aSyn rescue 0.3%, FUS yeast rescue inactive, MmCpn inh -7.1% and Abeta rescue inactive.
`O=C(NC(=S)NNC(=O)c1cnccn1)c1ccc(Cl)cc1` gave TDP43 rescue 3.16µM*, CCT chaperon mod 0.5, aSyn rescue 5.01µM*, FUS yeast rescue inactive, MmCpn inh 1.0% and Abeta rescue inactive.
`CC1(C(=O)NS(=O)(=O)c2ccc(Cl)cc2)CCN1C(=O)Cc1cccc2ccccc12` (configuration not stated) gave TDP43 rescue 2.9%, CCT chaperon mod -0.4, aSyn rescue 0.5%, FUS yeast rescue inactive and Abeta rescue inactive.
`COc1cc(C(=O)NCCc2csc(-c3ccc(Cl)cc3)n2)cc(OC)c1OC` gave TDP43 rescue 22.4µM*, FUS yeast rescue inactive and Abeta rescue inactive.
Screening Cc1cccc(C(=O)O/N=C(/c2ccccc2)c2ccncc2)c1 returned TDP43 rescue 7.08µM*, CCT chaperon mod -10.2, aSyn rescue inconclusive, FUS yeast rescue inactive, MmCpn inh 0.4% and Abeta rescue inactive.
COc1ccc(CNc2cccc(F)c2)cc1Br was read as TDP43 rescue 12.6µM*, CCT chaperon mod -1.4, aSyn rescue -8.7%, MmCpn inh -0.2% and Abeta rescue inactive.
Screening O=C(NCc1ccco1)c1cc(S(=O)(=O)N2CCOCC2)c(Cl)cc1Cl returned TDP43 rescue -1.5%, CCT chaperon mod -67.4*, aSyn rescue 1.5%, MmCpn inh 1.5% and Abeta rescue inactive.
CCCCOc1ccc(C(=O)NC2CCCCN(Cc3cccc(C(F)(F)F)c3)C2=O)cc1 (configuration not stated) was read as FUS yeast rescue inactive.
CCNC(=S)N/N=C/c1cc(C)n(-c2ccc(Cl)cc2)c1C was read as TDP43 rescue inconclusive, CCT chaperon mod -5.6, aSyn rescue 5.8%, FUS yeast rescue inactive, MmCpn inh -0.8% and Abeta rescue inactive.
For Cc1ccc(N=Nc2ccc(O)c3ncccc23)cc1C the results were TDP43 rescue 28.2µM*, CCT chaperon mod -3.3, aSyn rescue inconclusive, FUS yeast rescue inactive, MmCpn inh -0.8% and Abeta rescue inactive.
`CSc1oc(-c2ccc(F)cc2)nc1S(=O)(=O)c1ccccc1` gave TDP43 rescue -7.7%, CCT chaperon mod -0.9, aSyn rescue -0.1%, FUS yeast rescue inactive, MmCpn inh -2.6% and Abeta rescue inactive.
For NC(=O)/C(=N\OC(=O)c1ccco1)c1nc(-c2ccc(Br)cc2)cs1 the results were TDP43 rescue 15.8µM*, CCT chaperon mod -1.4, aSyn rescue -9.6%, MmCpn inh 0.1% and Abeta rescue inactive.
Cc1cc(SC#N)cc(C)c1NC(=O)CCl was read as TDP43 rescue inconclusive, CCT chaperon mod -2.0, aSyn rescue 6.9%, MmCpn inh -17.5% and Abeta rescue inactive.
Screening CCCC(=O)c1ccc(N2CCN(C(=O)c3ccccc3)CC2)c(F)c1 returned TDP43 rescue inconclusive, CCT chaperon mod 0.0, aSyn rescue -6.0%, FUS yeast rescue inconclusive, MmCpn inh -0.2% and Abeta rescue inactive.
Cc1ccccc1C(=O)Nc1cccc(-c2nnc(SCC(=O)NCc3ccco3)n2C)c1 was read as aSyn rescue 1.6%.
CC(C)(C)c1ccc(S(=O)(=O)NC(=O)C2(C)CCN2C(=O)C2(c3ccccc3)CC2)cc1 (configuration not stated) was read as TDP43 rescue 17.8µM*, CCT chaperon mod -2.0, aSyn rescue 7.2%, FUS yeast rescue inactive and Abeta rescue inactive.
For C(=N\n1cnnc1)/c1ccc(OCc2cccc3ccccc23)cc1 the results were TDP43 rescue 12.6µM*, CCT chaperon mod -0.5, aSyn rescue 15.8%, FUS yeast rescue inactive, MmCpn inh 0.6% and Abeta rescue inactive.
Screening COc1ccc(-c2nc3c4ccccc4ccn3c2Cc2ccccc2)cc1OC returned TDP43 rescue 0.0%, CCT chaperon mod 0.2, aSyn rescue 9.0%, FUS yeast rescue inactive and Abeta rescue inactive.
For C[C@H]1O[C@@H](n2c3ccc(Cl)cc3c3ccc4c5cc(Cl)ccc5[nH]c4c32)[C@H](O)[C@H](O)[C@H]1O the results were FUS yeast rescue inactive.
`CC1(C(=O)NCc2ccc(Cl)cc2)CCN1C(=O)Cc1cccc2ccccc12` (configuration not stated) gave TDP43 rescue 35.5µM*, CCT chaperon mod -1.9, aSyn rescue inconclusive, FUS yeast rescue inactive and Abeta rescue inactive.
`O=C(NCCc1csc(-c2ccccc2)n1)c1c(F)cccc1Cl` gave TDP43 rescue 12.6µM*, CCT chaperon mod 0.9, aSyn rescue 0.2%, FUS yeast rescue inactive, MmCpn inh -4.3% and Abeta rescue inactive.
For COc1ccc(C(=O)OCCN2C(=O)c3ccccc3C2=O)cc1 the results were TDP43 rescue 2.4%, CCT chaperon mod -0.1, aSyn rescue inconclusive, FUS yeast rescue inactive, MmCpn inh 1.6% and Abeta rescue inactive.
O=S(=O)(Nc1ccc(C(O)(C(F)(F)F)C(F)(F)F)cc1)c1cccc2ccccc12 was read as TDP43 rescue 35.5µM*, CCT chaperon mod 1.3, aSyn rescue -16.0%, FUS yeast rescue inactive and Abeta rescue inactive.
